According to the supplement of paper PMC11628255, “Interference of metal ions on the bioluminescent signal of firefly, Renilla, and NanoLuc luciferases in high-throughput screening assays” (Frontiers in Chemistry, 2024):
± gives the standard deviation of the averaged measurements.

Tested on: firefly luciferase (FLuc)
Assay: residual bioluminescent signal relative to negative (DMSO) control; higher = less interference (more residual luciferase signal)
Description: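 Purified luciferase (FLuc 10 nM + 10 uM D-luciferin; NLuc 10 pM + 10 uM furimazine; RLuc 50 pM + 2 uM coelenterazine) in 384-well plates; metal salt pre-incubated with enzyme 10 min at RT, substrate added and luminescence read after 10 min. Signal normalised to plate DMSO negative control (% N_VALUE = x/mean neg *100); triplicate wells at 0.01, 1 and 5 mM salt.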

[1] = metal salt concentration 0.01 mM, HEPES conditions (100 mM HEPES, 5 mM MgSO4, 10 uM ATP, pH 7.5)
[2] = metal salt concentration 0.01 mM, screening conditions (0.5 mM Tris, 50 mM glycine, 0.5 mM EDTA, 5 mM MgSO4, 10 uM ATP, pH 7.6)
[3] = metal salt concentration 1 mM, HEPES conditions (100 mM HEPES, 5 mM MgSO4, 10 uM ATP, pH 7.5)
[4] = metal salt concentration 1 mM, screening conditions (0.5 mM Tris, 50 mM glycine, 0.5 mM EDTA, 5 mM MgSO4, 10 uM ATP, pH 7.6)
[5] = metal salt concentration 5 mM, HEPES conditions (100 mM HEPES, 5 mM MgSO4, 10 uM ATP, pH 7.5)
[6] = metal salt concentration 5 mM, screening conditions (0.5 mM Tris, 50 mM glycine, 0.5 mM EDTA, 5 mM MgSO4, 10 uM ATP, pH 7.6)

| SMILES | residual bioluminescent signal [1] | residual bioluminescent signal [2] | residual bioluminescent signal [3] | residual bioluminescent signal [4] | residual bioluminescent signal [5] | residual bioluminescent signal [6] |
| --- | --- | --- | --- | --- | --- | --- |
| [Cl-].[Na+] [sodium chloride] | 102 ± 17% | 104.5 ± 0.25% | 103 ± 19% | 101 ± 5.4% | 92.4 ± 2% | 79.7 ± 3.2% |
| O=S(=O)([O-])[O-].[Mn+2] [manganese(II) sulfate] | 85 ± 11% | 82.6 ± 4.7% | 80.6 ± 12% | 77.1 ± 3.5% | 79.4 ± 13% | 57.4 ± 8.1% |
| [Cl][Fe]([Cl])[Cl] [iron(III) chloride] | 15.5 ± 8.2% | 1.32 ± 0.63% | 1.09 ± 0.62% | 0.712 ± 0.4% | 1.9 ± 1.9% | 0.29 ± 0.046% |
| [Cl][Pt-2]([Cl])([Cl])[Cl].[K+].[K+] [potassium tetrachloroplatinate(II)] | 85 ± 8% | 87.9 ± 6.2% | 3.8 ± 0.62% | 0.659 ± 0.66% | 1.09 ± 0.23% | 0.343 ± 0.12% |
| O=C([O-])[O-].[Cs+].[Cs+] [caesium carbonate] | 85.2 ± 14% | 93.8 ± 6.3% | 91.6 ± 14% | 103 ± 2.9% | 79.4 ± 4.7% | 56.2 ± 6.8% |
| O.O.O.O.O.O.O.O=S(=O)([O-])[O-].[Mg+2] [magnesium sulfate] | 78.3 ± 4.9% | 71.5 ± 6.5% | 77.4 ± 17% | 68 ± 5.2% | 55.5 ± 13% | 47.7 ± 6.9% |
| O.O.O.O.O.O.O.O.O.O.O=S(=O)([O-])[O-].[Na+].[Na+] [sodium sulfate] | 81.9 ± 8.1% | 73.4 ± 5.7% | 51 ± 7.2% | 70.4 ± 8.2% | 20 ± 6.1% | 51.1 ± 3.8% |
